Screening results from PubChem BioAssay.
IDE cell activ: human IDE activators in live cells, primary screen, fluorescence polarization, HEK cells, FAbeta-B substrate. Insulin-degrading enzyme (Homo sapiens), P14735. FAbeta-B cleavage; 0% vehicle, 100% cell-free pure enzyme wells. activation, % at 5.96 µM. 340,000 compounds, 0.073% hits;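 active = activation above the mean of all tested compounds plus 3 SD, set per screening campaign, cut at about 17% in these data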
IDE cell inh: human IDE inhibitors in live cells, primary screen, fluorescence polarization, HEK cells, FAbetaB substrate | AID 434962, 2010 | FAbetaB cleavage | inhibition, % at 5.59 µM | 320,000 compounds, 0.41% hits;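 active = percent inhibition above the average of all tested compounds plus 3 SD, set per screening campaign, cut at about 16% in these data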;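 also: IDE supplied by intact live HEK cells; FP after avidin binding of uncleaved biotin substrate so inhibition keeps polarization high; 0% = DMSO wells and 100% = 60 µM reference IDE inhibitor Ii1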
HDAC3 inhib: HDAC3 deacetylase inhibitors, primary screen, biochemical, fluorescence, cell-free homogeneous | recombinant HDAC3, fluorogenic peptide/trypsin coupled | 320,000 compounds, 0.15% hits | inhibition, % at 8.3 µM | Histone deacetylase 3 (Homo sapiens), O15379 | AID 2718, 2010; in the data active = inhibition above about 26%, passing the limit was not always enough; inconclusive = no clear call, values can overlap the other calls
LANA-H2B inh: blockers of LANA interaction with H2A/H2B – biochemical, FP readout, HTS, primary screen; 320,000 compounds, 0.6% hits; Protein LANA1 (Human herpesvirus 8 type P (isolate GK18)), Q9QR71; cell-free LANA-H2A/H2B peptide, fluorescence polarization; inhibition, % (concentration not given with the values); in the data active = inhibition mostly above about 10%, no sharp cut-off; inactive = mostly below about 6.7%
Target sequence (Q9QR71 whole entry, looked up): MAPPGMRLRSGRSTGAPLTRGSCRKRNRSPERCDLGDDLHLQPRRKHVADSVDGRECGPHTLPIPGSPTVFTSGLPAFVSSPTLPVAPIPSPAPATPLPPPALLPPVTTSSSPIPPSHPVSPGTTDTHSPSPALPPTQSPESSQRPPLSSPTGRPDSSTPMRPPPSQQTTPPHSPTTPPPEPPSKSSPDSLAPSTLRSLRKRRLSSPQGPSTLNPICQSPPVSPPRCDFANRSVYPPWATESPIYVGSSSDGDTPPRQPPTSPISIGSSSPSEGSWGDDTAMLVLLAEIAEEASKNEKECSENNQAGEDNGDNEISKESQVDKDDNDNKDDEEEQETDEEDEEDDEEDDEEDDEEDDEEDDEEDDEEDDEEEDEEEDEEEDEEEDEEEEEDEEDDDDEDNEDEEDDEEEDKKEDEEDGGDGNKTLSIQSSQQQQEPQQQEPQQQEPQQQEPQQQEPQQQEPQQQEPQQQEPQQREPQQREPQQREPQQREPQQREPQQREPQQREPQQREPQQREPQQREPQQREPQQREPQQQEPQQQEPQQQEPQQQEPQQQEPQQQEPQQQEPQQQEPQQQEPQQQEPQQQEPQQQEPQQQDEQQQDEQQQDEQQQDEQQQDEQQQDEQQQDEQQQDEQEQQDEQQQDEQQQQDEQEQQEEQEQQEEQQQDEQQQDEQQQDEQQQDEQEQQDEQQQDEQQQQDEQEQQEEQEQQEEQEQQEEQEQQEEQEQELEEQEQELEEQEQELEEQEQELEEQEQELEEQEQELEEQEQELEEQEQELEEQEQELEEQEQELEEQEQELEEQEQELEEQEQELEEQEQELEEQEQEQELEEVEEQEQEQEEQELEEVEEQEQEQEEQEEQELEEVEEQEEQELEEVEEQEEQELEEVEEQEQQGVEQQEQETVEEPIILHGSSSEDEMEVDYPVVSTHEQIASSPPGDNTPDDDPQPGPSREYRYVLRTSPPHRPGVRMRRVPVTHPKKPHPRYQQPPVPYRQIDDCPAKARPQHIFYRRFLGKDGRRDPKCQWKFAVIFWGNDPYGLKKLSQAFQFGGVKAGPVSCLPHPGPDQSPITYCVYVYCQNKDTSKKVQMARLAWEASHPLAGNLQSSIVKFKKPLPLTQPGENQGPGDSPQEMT
* marks the source's active call; other numbers are inactive results; u = inconclusive; x = no result given; + = active, no number. Shown are actives, neighbours in structure and some others; about 1.1% of the full set was active somewhere.

SMILES | IDE cell activ | IDE cell inh | HDAC3 inhib | LANA-H2B inh
C=CCn1c(=S)[nH]c2ccccc2c1=O | 2 | 2 | -3 | 16*
Fc1ccccc1N1CCN(Cc2nc(-c3ccc(Cl)cc3Cl)no2)CC1 | 1 | -3 | -1 | 4
COc1ccc2ccccc2c1C1CC(=O)N2CN(Cc3ccco3)CSC2=C1C#N (stereo not drawn) | -11 | 1 | 44* | 1
CN(C)c1nc(OCCOC(=O)COc2ccc(Cl)cc2Cl)nc(N(C)C)n1 | 3 | 5 | 1 | 4
CC(Sc1nc2ccccc2[nH]1)C(=O)Nc1ccccc1F (stereo not drawn) | 2 | 2 | -7 | 13*
CN(CC(=O)Nc1ccc(Cl)c(Cl)c1)C(=O)c1cccc2cccnc12 | 0 | 2 | -2 | 70*
CCCCN(C)CCNC(=O)CN1C(=O)CSc2ccc(S(=O)(=O)N3CCCC3)cc21 | 3 | 1 | 2 | 19*
CCCCCc1c(C)nc(SCC(=O)O)[nH]c1=O | 11 | -10 | -6 | 4
CC[C@]12C(=O)N(C)C[C@H]([C@@H]3C(=O)N(Cc4ccccc4)C(=O)[C@@H]31)N2C(=O)c1ccc(F)cc1 | 1 | x | x | x
CCCCOc1ccc(N2C(=O)C(C)CNC2=S)cc1 (stereo not drawn) | 5 | x | x | x
Cc1sc2nc(CSc3nnnn3-c3ccc(Cl)cc3)[nH]c(=O)c2c1C | 4 | -4 | x | x
Cc1ccc(Nc2nc(N/N=C/c3c[nH]c4ccccc34)nc(N3CCOCC3)n2)cc1 | 1 | 3 | 26* | -3
CC(C)NC(=O)c1cccc(NC(=O)CC2SC(N3CCCCC3)=NC2=O)c1 (stereo not drawn) | -1 | x | x | x
COc1cc(NC(=O)CN2C(=O)C(=O)N(C3CCCC3)C2=O)cc(OC)c1 | 3 | 5 | 4 | -3
CN1CCN(CCCNC(=O)Nc2cccc3ccccc23)CC1 | 0 | 5 | -9 | 5
CC(C)OCCCNC(=O)CN1C(=O)COc2ccc(S(=O)(=O)N3CCCCCC3)cc21 | 8 | 3 | x | x
O=C(COC(=O)c1cccnc1Cl)Nc1ccc(N2CCCCC2)cc1 | 4 | -6 | 6 | +
Cc1cc(C)c2c(N)c(C(=O)NC3CCCC3)sc2n1 | -1 | 4 | 0 | 2
COc1ccc(S(=O)(=O)N2CCC(C(=O)NC3CCCC3)CC2)cc1C | 8 | 1 | 0 | -1
CN(C(=O)c1cccc(S(=O)(=O)N2CCOCC2)c1)c1c(N)n(Cc2ccccc2)c(=O)[nH]c1=O | 5 | 1 | 0 | -3
O=c1c(C(c2ccccc2)c2c(O)sc3ccccc3c2=O)c(O)sc2ccccc12 | 5 | -8 | 10 | 11*
Cn1cccc1CC(=O)N/N=C/C=C/c1ccco1 | 1 | 1 | 4 | 8
O=C1C=C(c2cccc3c2sc2ccccc23)C[C@@H](c2ccc(Cl)cc2)C1 | 23* | 6 | -3 | 3
CCCOC(=O)c1ccc(OC(=O)c2ccco2)cc1 | 6 | -1 | 33* | -3
CC[n+]1c(C)sc2cc(C)ccc21 | -7 | 7 | 4 | 9.2*
SMILES | IDE cell activ | IDE cell inh | HDAC3 inhib | LANA-H2B inh
Cc1ccccc1Cn1ccc(NC(=O)c2cnn3c2NC(c2ccccc2)CC3C(F)(F)F)n1 (stereo not drawn) | -4 | 3 | -5 | +
COc1ccc(-c2cc(C(F)(F)F)n3nc(C(=O)N(C)Cc4ccccc4)cc3n2)cc1OC | 2 | -2 | -6 | 18*
CC(=O)Nc1ccc(N2C(=O)CSC2c2cccc([N+](=O)[O-])c2)cc1 (stereo not drawn) | 1 | 0 | 10 | 1
CCCN(CC(=O)Nc1ccccc1C)C(=O)c1ccc(C2SCCS2)cc1 | 4 | -5 | 80* | 1
CCOc1ccc2ccccc2c1/C=N/NC(=O)CC1(C)OCCCO1 | -2 | -2 | 2 | 1
COc1cc(CNc2ccc(C)c(C)c2)cc(OC)c1OC | 2 | 0 | -2 | 5.5*
Cc1ccc(NC(=O)CC2OC(=O)c3ccccc32)cc1S(=O)(=O)N1CCCCCC1 (stereo not drawn) | 7 | -2 | 2 | 11*
Fc1ccc2[nH]c3c(N4CCN(C5CCCCC5)CC4)ncnc3c2c1 | x | 20* | -12 | 0
COc1ccc(CCNC(=O)c2cc(-c3ccc(Cl)c(Cl)c3)oc2C)cc1 | 1 | 2 | -1 | 1
Cc1cc[n+](-c2[nH]c(=O)sc2/C=N/NC([S-])=Nc2ccccc2)cc1C | 1 | -3 | x | x
O=C(CC1SC(=O)N(c2ccccc2)C1=O)Nc1ccc(Br)cc1 (stereo not drawn) | x | 0 | 50* | -3
